# Screening results as filed in PubChem BioAssay.
# UGM FP inh – Mtb UDP-galactopyranose mutase inhibition; inhibition, % at 10 µM; purified UGM, fluorescence polarization probe displacement; 320,000 compounds, 0.06% hits; AID 504406; P9WIQ1; in the data active = inhibition above about 10%, passing the limit was not always enough; inconclusive = no clear call, values can overlap the other calls
# Rv3671c inh – Rv3671c (M. tuberculosis) protease inhibition | P9WHR9 | inhibition, % at 5.96 µM | 320,000 compounds, 0.048% hits; in the data active = inhibition above about 38%;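 also: extracellular domain of Rv3671c used as enzyme; 0% = enzyme with DMSO and 100% = no enzyme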
# Target sequence (P9WHR9 whole entry, looked up, the tested form may be a part): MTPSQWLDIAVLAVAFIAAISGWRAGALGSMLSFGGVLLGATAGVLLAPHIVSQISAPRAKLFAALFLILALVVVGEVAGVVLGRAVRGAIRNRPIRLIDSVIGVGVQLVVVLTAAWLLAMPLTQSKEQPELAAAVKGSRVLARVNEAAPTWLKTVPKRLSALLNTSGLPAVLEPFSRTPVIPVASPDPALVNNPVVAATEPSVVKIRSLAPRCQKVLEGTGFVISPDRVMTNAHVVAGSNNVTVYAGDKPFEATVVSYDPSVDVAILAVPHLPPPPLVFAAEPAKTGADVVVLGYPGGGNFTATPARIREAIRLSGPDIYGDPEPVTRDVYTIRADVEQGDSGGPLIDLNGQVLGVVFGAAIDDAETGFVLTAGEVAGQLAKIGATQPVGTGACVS
# FBA Mtb inh – inhibits M. tuberculosis FBA enzyme. P9WQA3. 360,000 compounds, 2.3% hits. purified M. tuberculosis FBA, fluorescence read-out. inhibition, % at 1 µM;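 also: 0% = vehicle and 100% = reference inhibitor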
# GDH-TPI counter-1 – inhibits GDH-TPI coupling enzymes, artifact for Mtb FBA screen; 360,000 compounds, 1.2% hits; GDH-TPI coupled enzyme counterscreen, NADH absorbance; inhibition, % at 4.8 µM; AID 588335; in the data active = inhibition above about 30%;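 also: 0% = DMSO wells and 100% = wells lacking the enzyme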
# Mtb betalactam – beta-lactam sensitization of Mtb H37Rv; M. tuberculosis H37Rv growth with meropenem, percent inhibition; inhibition, % at 25 µM; 330,000 compounds, 0.27% hits; AID 434955; call rule not given here;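 also: growth measured after seven days incubation then overnight dye step; 0% = bacteria only wells and 100% = bacteria with antibiotic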
# FadD28 binding – M. tuberculosis FadD28 bisubstrate binding inhibition; inhibition, % at 12.5 µM; 360,000 compounds, 0.22% hits; FadD28 bisubstrate probe binding, fluorescence polarization; in the data active = inhibition above about 8.5%, passing the limit was not always enough; inconclusive = no clear call, values can overlap the other calls
# Mtb FBA confirm – confirmation of M. tuberculosis fructose-bisphosphate aldolase inhibitors. shares compounds with FBA Mtb inh. purified M. tuberculosis FBA, fluorescence read-out. inhibition, % at 1 µM. 5,600 compounds, 78% hits;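 also: 0% = vehicle wells and 100% = reference inhibitor wells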
# GDH-TPI counter-2 – GDH-TPI inhibition counter-screen for FBA inhibitors | shares compounds with FBA Mtb inh | GDH-TPI coupled enzyme counterscreen, fluorescence | inhibition, % at 1 µM | 5,600 compounds, 81% hits; in the data active = inhibition above about 10%
# Starred values were filed as active, the others as inactive; u = inconclusive; x = no result shown; + = active, no number. The list is not random: actives were taken first. Their share in the collection is about 3.7%. Rule as the data show it, unless noted: active = inhibition above about 27%; inactive = the rest.
SMILES,UGM FP inh,Rv3671c inh,FBA Mtb inh,GDH-TPI counter-1,Mtb betalactam,FadD28 binding,Mtb FBA confirm,GDH-TPI counter-2
CCCN(CCC)CCCNC(=O)c1cc2cc3ccc(Cl)cc3nc2o1,-2.5,0.3,10.7,8.1,84.2,-2.6,x,x
Cc1ccn2c(NC(C)(C)C)c(-c3cccs3)nc2c1,-0.5,-0.1,33.2*,-3.8,-5.3,-1.2,+,+
CCCS(=O)(=O)NCCc1csc(-c2ccc(OC)c(OC)c2)n1,1.3,-9.5,34.7*,5.0,-9.9,0.6,92.5*,77.6*
O=c1c2c(nc3c(-c4ccccc4)c[nH]n13)CCC2,-2.7,8.5,42.6*,9.9,95.5,-2.3,59.0*,37.8*
COc1ccc(OC)c(S(=O)(=O)Nc2ccc3c(c2)n(C)c(=O)n3C)c1,1.1,-1.8,62.2*,1.5,-2.5,-0.1,140.3*,93.3*
COc1cc(/C=N/N2C(=O)c3ccccc3C2=O)ccc1O,-5.7,-12.2,1.7,24.4,4.9,-3.8,x,x
O=C(COC(=O)c1cccc2ccccc12)NCC1CCCO1 (stereo unspecified),-3.0,4.4,36.4*,3.3,1.2,-2.3,137.2*,119.5*
Cn1c(=N)c(S(=O)(=O)c2ccc(F)cc2)cc2c(=O)n3ccccc3nc21,-0.6,8.4,10.1,-5.2,-5.1,-2.4,x,x
COc1cccc(C(=O)N2CCN(c3ccc(N4CCOCC4)nn3)CC2)c1,x,-9.4,28.6*,-4.3,-3.1,-0.3,0.5,0.1
CCc1nc2c(OCc3ccc(F)cc3)cccn2c1N(C)C(=O)C(C)C,x,x,-2.1,7.1,x,-1.0,x,x
CCN(CC(=O)Nc1c(F)cccc1F)C(=O)Cc1csc(-c2ccc(OC)c(OC)c2)n1,-0.3,6.8,44.5*,-5.9,-2.3,-3.2,68.3*,55.7*
CCCCNC(=O)C1(C)CCN1C(=O)c1cccc2c1OCCO2 (stereo unspecified),x,x,1.6,0.0,x,-1.7,x,x
O=C1NC(=S)S/C1=C/c1ccc(OC(=O)c2ccco2)cc1,-3.8,-0.5,-8.9,21.5,16.8,-1.2,x,x
CC(C)NC(=O)COc1ccc2c(c1)C(=O)CC(C)(C)O2,6.8,4.9,71.3*,9.1,4.9,0.0,+,186.5*
CC1(C)Cc2c(C#N)c(SCC(=O)c3ccccc3)nc(N3CCOCC3)c2CO1,-3.0,-0.5,3.6,10.3,-4.0,-2.1,x,x
O=C(NN=C1CCCC1)c1cc(Cl)cc(Cl)c1O,0.3,7.1,41.4*,8.6,7.8,20.1*,70.4*,61.0*
C[C@@H]1CN([C@H](C)CO)C(=O)CCCn2nncc2CO[C@H]1CN(C)Cc1ccc(Oc2ccccc2)cc1,x,x,-0.2,0.0,x,-4.5,x,x
O=C(NCc1ccccc1Cl)c1csc([C@@H]2O[C@H](CO)[C@H](O)[C@H](O)[C@H]2O)n1,x,x,-2.1,2.2,x,-0.7,x,x
Cc1cc(OC(C)C(=O)NCC(O)c2ccccc2)c2c3c(c(=O)oc2c1)CCCC3 (stereo unspecified),2.7,-0.3,81.1*,6.0,-3.5,-4.0,169.3*,130.6*
COc1ccc(NC(=O)CC2CC3CCC2C3)cc1S(=O)(=O)N1CCOCC1 (stereo unspecified),-0.4,5.0,-4.1,-0.9,1.6,-3.7,x,x
CC(=O)Nc1ccc(C(=O)Nc2ccc(S(=O)(=O)Nc3nccc(C)n3)cc2)cc1,-0.1,-1.1,-2.1,3.1,2.0,-0.9,x,x
Cc1ccnc(NC(c2ccccc2)c2ccc3cccnc3c2O)c1 (stereo unspecified),x,x,-1.8,3.5,x,x,x,x
COc1ccc2sc(-c3ccc(SC)cc3)c(-c3ccc(O)cc3)c2c1,-5.1,-1.6,9.9,28.6,30.5,-1.8,x,x
O=C(CCc1nc2ccccc2c(=O)[nH]1)N1CCN(S(=O)(=O)c2ccc(Cl)c(C(F)(F)F)c2)CC1,-1.8,5.4,-1.3,-8.6,0.5,-0.7,x,x
CC(C)(C)OC(=O)N1CCN(C(=O)c2ncn3c2c(=O)[nH]c2ccccc23)CC1,x,x,1.5,3.3,x,-2.4,x,x
SMILES,UGM FP inh,Rv3671c inh,FBA Mtb inh,GDH-TPI counter-1,Mtb betalactam,FadD28 binding,Mtb FBA confirm,GDH-TPI counter-2
c1ccc(-n2nnc3cnccc32)cc1,0.4,-1.4,4.5,1.9,-5.3,-3.6,x,x
CC(C)OCCOc1ccc2oc(-c3ccco3)cc(=O)c2c1,1.7,0.8,76.8*,22.1,35.1,0.4,-2.7,-4.3
CCN1C(=O)c2cccc3c(S(=O)(=O)N4CCNCC4)ccc1c23,-0.2,1.7,27.8*,21.4,-0.9,0.5,73.2*,65.1*
O=c1c2c(nc3c(-c4ccc(Cl)cc4)c[nH]n13)CCC2,1.5,4.6,44.1*,5.1,u,-4.7,31.9*,27.6*
CC(=O)Oc1c(/C=C(\C#N)C(N)=O)[nH]c2ccccc12,x,x,3.7,27.2,x,-0.6,x,x
COCCCNC(=O)CCc1c(C)nc2c(c(C)nn2-c2ccc(C)cc2)c1C,-3.3,x,56.3*,6.6,0.5,-0.7,71.5*,77.1*
N#C/C(=C(/O)CCCl)c1ccccn1,0.3,6.2,58.9*,4.7,-14.6,-1.2,86.8*,54.7*
Cc1ccc2nc(N(CCN(C)C)C(=O)/C=C/c3cccs3)sc2c1,x,-4.1,4.0,22.3,2.1,-0.4,x,x
Cn1c2ccccc2c2c(C(=O)NCc3ccco3)cn(C3CCCCC3)c(=O)c21,-1.7,1.1,10.5,12.0,48.5,0.2,x,x
COCCNC(=O)CCc1c(C)nc2c(c(C)nn2-c2ccc(C)c(C)c2)c1C,-1.6,8.8,42.6*,-1.4,-2.9,-1.0,73.7*,56.3*
COCCCn1cnc2c(c1=O)c1nc3ccccc3nc1n2-c1ccccc1,-2.1,0.4,6.5,6.9,59.5,-1.9,x,x
NC(=O)c1ccccc1N/C=C1\CCCCC1=O,0.8,-1.9,27.7*,3.1,-4.1,-1.4,91.1*,73.4*
c1cc(-c2ccsc2)n2ccnc2c1,x,x,56.0*,4.6,x,-1.6,172.5*,137.2*
Cc1nn(CC(=O)Nc2ccc3c(c2)nc(CCN2CCCCC2)n3C)c(=O)c2ccccc12,x,-0.5,10.0,-3.7,2.3,-3.1,x,x
CCC(CC)C(=O)Nc1nnc(-c2cccs2)s1,2.3,-7.8,35.9*,11.7,-12.9,-3.6,87.7*,75.5*
COc1ccc(C(C(=O)NCC2CCCO2)N(C(=O)c2snc(C(N)=O)c2N)c2ccccc2C)cc1OC (stereo unspecified),-3.8,-13.1,49.8*,14.1,2.2,-0.4,168.1*,+
Cc1ccc2c(=O)n3c(nc2c1)C(Cc1ccccc1)NC(=O)c1cc2ccccc2cc1-3 (stereo unspecified),x,x,-3.2,10.9,x,-2.0,x,x
CC1(C(=O)NCC2CC2)Cc2c(-c3ccc4c(c3)OCO4)ccnc2O1 (stereo unspecified),x,x,88.5*,11.1,x,-2.5,76.1*,51.1*
CC(NC(=O)c1cccc(S(=O)(=O)N(C)c2ccccc2)c1)c1cccnc1 (stereo unspecified),2.2,6.6,-0.5,-2.2,-0.1,0.2,x,x
